Pol beta inh – DNA polymerase beta (human) inhibition; P06746; Potency, µM (doses to about 114 µM), inactives show top-dose activity change, negative = inhibition, actives largely listed as inhibitors; 1.3% of 340,000 active; AID 485314; Pol beta primer extension/strand displacement, fluorescence kinetic; note: potency is the fitted concentration of half-maximal effect; % is set by controls: 0 for no effect and ±100 for the full control effect
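Values derive from four-parameter Hill fits of normalized kinetic data: reads at 0 and 10 min following addition of 50 nM substrate to 10 nM Pol beta preincubated 15 min with compound.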
PI5P4K alpha inh – blocks human PI5P4K alpha kinase activity. P48426. PI5P4Kalpha enzyme, ADP-Glo luminescence, 60 min; hits give low values. max response, %. 1.2% of 330,000 active. AID 652105; active = max response of -50% or lower; inconclusive = between -30% and -50%; inactive = -30% or higher; note: value at the top dose of about 77 µM; % is set by controls: 0 for no effect and ±100 for the full control effect
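qHTS, 1536-well: enzyme/substrate mix, compound by pin tool, 5 microM ATP final; RT 60 min; ADP-Glo reagents 1 (45 min) then 2 (30 min); luminescence.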
POLI inh – inhibitors of human DNA polymerase iota; Q9UNA4; Pol iota fluorescent replication assay, 10 min; Potency, µM (titrated, usually from 115 µM), without a hit: top-dose activity, negative = inhibition, hits mostly inhibitors; 1% of 390,000 active; AID 588590; note: potency is the fitted concentration of half-maximal effect
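Fluorescent replication assay read twice, at 0 min and 10 min after adding 50 nM (final) substrate. Enzyme (10 nM) and compounds were first incubated 15 min at room temperature; enzyme-free buffer wells were negative controls.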
POLK inh – inhibitors of human DNA polymerase kappa; Potency, µM (titrated, usually from 107 µM), without a hit: at the highest dose activity, negative = inhibition, usual class: inhibitors; AID 588579; purified Pol kappa, fluorescent DNA synthesis assay, 10 min; 0.53% of 400,000 active; note: potency is the fitted concentration of half-maximal effect; % is set by controls: 0 for no effect and ±100 for the full control effect
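Pol kappa 10 nM + cpd, 15 min RT; start w/ substrate 50 nM final; fluorescence kinetic read, 0 and 10 min. Neg ctrl: buffer, no enzyme.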
WRN helicase inh-1 – blocks human WRN helicase. Q14191. WRN helicase unwinding, fluorescent forked duplex, kinetic. Potency, µM (highest dose often 114 µM), without a hit: at the top dose activity change, negative = inhibition, hits mostly inhibitors. 0.46% of 360,000 active; note: potency is the fitted concentration of half-maximal effect; % is set by controls: 0 for no effect and ±100 for the full control effect; nearly all actives have a fitted effect of over 55% in size
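Screening of the MLSMR collection measured strand separation of a quenched forked DNA duplex (100 nM) by 20 nM WRN with 2 mM ATP, all final. Compounds were preincubated with enzyme 15 min at room temperature.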
POLH inh – inhibitors of human DNA polymerase eta; Q9Y253; recombinant Pol eta, fluorescent DNA replication assay; Potency, µM (titrated, usually from 114 µM), for the others: at the top dose activity change, negative = inhibition, usual class: inhibitors; 1.2% of 390,000 active; note: potency is the fitted concentration of half-maximal effect; % is set by controls: 0 for no effect and ±100 for the full control effect
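Pol eta (10 nM) was preincubated with compounds for 15 min at room temperature, after which fluorescent replication substrate (50 nM final) was added to start the reaction. Fluorescence was read kinetically at 0 and 10 min.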
WRN helicase inh-2 – confirmation of human WRN helicase inhibitors; AID 720497; 63% of 610 active; shares compounds with WRN helicase inh-1; Potency, µM (top dose mostly 57.1 µM), for the others: top-dose activity, negative = inhibition, actives largely listed as inhibitors; WRN helicase DNA unwinding, fluorescence kinetic; note: potency is the fitted concentration of half-maximal effect; nearly all actives have a fitted effect of over 65% in size
TO displacement – DNA binding via thiazole orange displacement; thiazole orange DNA binding displacement, fluorescence; shares compounds with WRN helicase inh-1; 10% of 610 active; Potency, µM (titrated, usually from 57.1 µM), without a hit: at the highest dose activity change, negative = inhibition, actives largely listed as inhibitors;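 note: drop in dye fluorescence marks compound binding to DNA; potency is the fitted concentration of half-maximal effect; % is set by controls: 0 for no effect and ±100 for the full control effect; nearly all actives have a fitted effect of over 60% in size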
BLM helicase inh – blocks human BLM helicase in WRN counterscreen. shares compounds with WRN helicase inh-1. Recombinant BLM helicase DNA unwinding, red fluorescence. Potency, µM (doses to about 57.1 µM), without a hit: at the top dose activity change, negative = inhibition, hits mostly inhibitors. 60% of 610 active; note: potency is the fitted concentration of half-maximal effect; nearly all actives have a fitted effect of over 60% in size
Starred values were filed as active, the others as inactive; ? = inconclusive; . = no result given; [ ] = another dose, or the depositor's remark. Shown are actives, neighbours in structure and some others; about 2.8% of the full set was active somewhere. Unless noted, calls come from the whole dose curve; as a rule, active = well fitted curve in the direction sought with a large enough effect; inconclusive = small, poorly fitted or top-dose-only effect, or another doubt; inactive = no such curve, though single readings can be large; an effect the other way counts as inactive or inconclusive.

SMILES	Pol beta inh	PI5P4K alpha inh	POLI inh	POLK inh	WRN helicase inh-1	POLH inh	WRN helicase inh-2	TO displacement	BLM helicase inh
COc1cc(/C=C2/C(=O)ON=C2c2ccccc2)ccc1O	6.0%	?	?	0.0%	?	-13.9%	.	.	.
O=C(O)C1C2C=CC3(CN(C/C=C/c4ccccc4)C(=O)C13)O2 (stereo not given)	?	-9.3	2.7%	-14.3%	-7.4%	?	.	.	.
FC(F)(F)c1nnc2ccc(NCc3ccccc3)nn12	1.2%	2.1	8.1%	-17.6%	-1.1%	2.4%	.	.	.
Cc1cc(SCc2cccc([N+](=O)[O-])c2)nc(=O)[nH]1	?	?	?	-23.4%	-11.0%	4.4%	.	.	.
CC[C@@]1(c2ccccc2)NC(=O)NC1=O	.	.	.	-4.4%[60.1 µM]	.	.	.	.	.
CCN(CC)Cc1cc(Nc2c3ccccc3nc3c4ccccc4n(C)c23)cc(CN(CC)CC)c1O	.	-18.2	?	?	?	?	17.1µM*	38.3µM*	-19.4%
COc1cccc(NC(=O)/C=C/c2ccco2)c1	-8.5%	-4.2	19.9%	-12.2%	-3.8%	-14.7%	.	.	.
COc1cc(/C=N/N=C2/SCC(=O)N2c2ccc(O)cc2)ccc1O	0.8%	-50.1*	81.3%	-8.2%	79.4µM*	-1.9%	-7.9%	31.7%	-13.9%
COc1cc(/C=C2/C(=O)NN(c3cccc(C)c3)C2=O)ccc1OC(=O)c1ccco1	-23.9%	-18.9	?	-11.3%	44.7µM*	28.2µM*	?	-13.7%	?
CCC[n+]1c2ccccc2cc2ccccc21	-16.7%	-19.5	?	-1.0%	?	-7.6%	3.04µM*	1.71µM*	7.64µM*
COc1cccc(/C=C(\C#N)c2nc3ccc(C)cc3[nH]2)c1OCC(=O)O	-3.3%	-1.5	44.2%	-15.0%	?	-4.1%	6.81µM*	-16.2%	-20.9%
CCc1nnc(NS(=O)(=O)c2ccc(NC(=S)Nc3ccc(F)cc3)cc2)s1	42.5%	7.9	-9.9%	-15.2%	5.3%	-4.6%	.	.	.
CCc1cc(=O)[nH]c(SCc2nc(-c3ccc(C(F)(F)F)cc3)no2)n1	-25.5%	.	?	3.8%[60.1 µM]	.	13.1%	.	.	.
COc1cc(/C=C2\SC(=Nc3cccnc3)NC2=O)cc(OC)c1OC	23.0%	-89.1*	60.1%	-4.3%	12.6µM*	?	-15.7%	-4.8%	-15.7%
CSc1nc(SCCO)c2sc3nc(-c4ccco4)c4c(c3c2n1)CC(C)(C)OC4	1.58µM*	.	22.4µM*	-31.9%	50.1µM*	79.4µM*	7.64µM*	15.2µM*	2.15µM*
CC[n+]1c(/C=C/C=C/N(C(C)=O)c2ccccc2)sc2cc(OC)ccc21	15.8µM*	-54.0*	?	35.5µM*	?	?	24.1µM*	426.0%	21.5µM*
COc1cc(/C=C2\SC(=S)N(NC(=O)c3ccc(O)c(OC)c3)C2=O)ccc1O	?	?	22.4µM*	-28.4%	39.8µM*	?	19.2µM*	-0.7%	19.2µM*
CCOc1cc(/C=C2/SC(=S)N(CC3CCCO3)C2=O)ccc1O (stereo not given)	?	-15.8	28.2µM*	-18.0%	35.5µM*	-19.4%	?	18.1%	21.5µM*
Cc1ccc(Cl)cc1NS(=O)(=O)c1ccc(N2CCCCS2(=O)=O)cc1	3.9%	.	17.0%	-0.8%[60.1 µM]	.	-17.5%	.	.	.
O=C1/C(=C\c2cccc(O)c2O)SC(=S)N1Cc1ccccc1	-19.8%	-27.0	?	-7.1%	-23.5%	?	.	.	.
Cc1nn(-c2ccc(F)cc2)c(Cl)c1/C=N/NC(=O)c1cccs1	-12.4%	-6.1	1.9%	-11.6%	-12.9%	?	.	.	.
CCC(=O)C1=C(c2ccc(F)cc2)N(C(=O)CC)n2cnnc2S1	3.5%	.	?	-0.1%[60.1 µM]	.	-3.4%	.	.	.
CC1(C)CC(=O)C(C(C2=C(O)CC(C)(C)CC2=O)c2ccc(O)c([N+](=O)[O-])c2)=C(O)C1	-1.1%	-67.9*	?	-7.8%	?	?	21.5µM*	?	-23.7%
COc1cccc(/C=C2/SC(=S)N(CCCC(=O)Nc3ccc(O)cc3)C2=O)c1	-7.0%	0.1	6.8%	-7.2%	-0.8%	5.1%	.	.	.
N#CC1=C(N)N2C(=C(C#N)C1c1cccc(Br)c1)Nc1ccccc12 (stereo not given)	24.7%	-8.2	55.2%	-1.8%	-2.6%	-2.7%	.	.	.
SMILES	Pol beta inh	PI5P4K alpha inh	POLI inh	POLK inh	WRN helicase inh-1	POLH inh	WRN helicase inh-2	TO displacement	BLM helicase inh
OC(C1=C/C(=C\c2ccncc2)c2ccccc21)c1ccncc1 (stereo not given)	.	.	18.1%	-22.3%	.	.	.	.	.
CCOC(=O)c1c(NC(=O)CCCOc2ccc(C(C)(C)C)cc2)sc2c1CCC2	25.9%	.	-27.1%	-15.0%	.	-5.5%	.	.	.
O=C(Nc1ccccc1)c1nnsc1S(=O)c1ccc(Cl)cc1 (stereo not given)	0.6%	6.3	?	-9.1%	22.4µM*	8.6%	-20.0%	83.6%	-22.3%
COc1ccc(OC)c(/C=N/Nc2nc(C)cc(=O)[nH]2)c1	?	3.6	99.8%	-23.2%	89.1µM*	?	-13.1%	-4.2%	-20.0%
O=S(=O)(Nc1ccc(F)c(C(F)(F)F)c1)c1ccc(N2CCCCS2(=O)=O)cc1	0.4%	.	18.2%	4.0%[60.1 µM]	.	-9.8%	.	.	.
COC(=O)c1ccc(CCc2cc(O)c(Br)cc2O)cc1	.	-52.3*	-12.0%	-11.5%	25.1µM*	-22.4%	-27.4%	-10.9%	?
CC(=O)c1cccc(NC(=O)Cn2c(-c3cncs3)nc3ccccc32)c1	3.0%	.	-2.4%	5.5%	.	-17.8%	.	.	.
O=[N+]([O-])c1cc2c(c3cccnc13)COCO2	.	-56.2*	39.8µM*	-20.7%	?	10µM*	?	-28.8%	15.2µM*
CN(C)c1ccc(/C=C/c2ccnc3ccccc23)cc1C=O	.	.	81.9%	4.2%	.	.	.	.	.
